Inconclusive results are not listed. Calls come from the whole dose curve; as a rule, active = well fitted inhibition curve with a large enough effect; inconclusive = small, poorly fitted or top-dose-only effect, or effect the other way; inactive = flat fitted curve, though single readings scatter.
test: qHTS for Inhibitors of Plasmodium falciparum (CP250) proliferation (AID 504320);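 note: plate controls were DMSO vehicle for no effect and 0.29 µM artemisinin control for full effect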; details: P. falciparum CP250 in erythrocytes, SYBR Green DNA, 72 h; series mostly up to 6.7 µM; activity change, negative = inhibition: at the top concentration
How it was run: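 Erythrocytes infected with P. falciparum line (0.3% parasitemia, 2.5% hematocrit final) incubated with compounds 72 h at 37 °C, 5% CO2; SYBR Green lysis buffer added, fluorescence read next day. Normalized to 0.29 uM artemisinin and DMSO.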

Activity change, negative = inhibition, inactive:
COC(=O)C1=C(C(=O)OC)[C@@H]2N(C)c3ccc(OC)cc3[C@@]23C[C@@H](C(=O)OC)N(S(=O)(=O)c2ccc4c(c2)OCCN4C)C3=N1 -2.91%
CCCCC1=CC2=C(c3ccco3)C(=O)C(C)(OC(=O)c3ccc(OC)cc3)C(=O)C2=CN1CCc1c[nH]c2ccccc12 (stereo unspecified) 5.35%
O=C(NS(=O)(=O)c1ccc(F)cc1)O[C@@H]1C(=O)c2cc(Br)ccc2O[C@H]1c1ccc2c(c1)OCO2 -0.403%
CCCCC1=CC2=C(c3ccco3)C(=O)C(C)(OC(=O)c3ccc(OC)cc3)C(=O)C2=CN1C1CCCC1 (stereo unspecified) 5.04%
COC(=O)CCC(=O)OC1(C)C(=O)C2=CN(C(CO)CO)C(c3ccc(OC)cc3)=CC2=C(Br)C1=O (stereo unspecified) -1.35%
CC(=O)C1=C(C)N(Cc2ccccc2)C(=O)N[C@H]1c1ccco1 12.6%
COC(=O)[C@@]1(C=C2c3ccc(F)cc3[C@@H](OC)[C@@H]2C)[C@@H]2CC=C[C@@H]21 -3.35%
COC/C=C/C1=CC2=CC(=O)C(C)(OC(=O)c3cnc4ccccc4n3)C(=O)C2=CN1Cc1ccc2c(c1)OCO2 (stereo unspecified) 2.69%
CCCC[C@]12Cc3cc(OC)c(OC)cc3[C@H](O1)C1=C(O2)C(=O)c2ccccc2C1=O -12.6%
COC(=O)CCC(=O)OC1(C)C(=O)C2=CN(c3ccccc3)C(c3ccc(OC)cc3)=CC2=C(Br)C1=O (stereo unspecified) -0.545%
COC/C=C/C1=CC2=CC(=O)C(C)(OC(=O)c3cnc4ccccc4n3)C(=O)C2=CN1C1CCCC1 (stereo unspecified) 3.71%
